# Measurements published in PMC4242493, “Sequence specificity incompletely defines the genome-wide occupancy of Myc”.
# The full ranking holds about 33,000 sequences; the median of “normalized occupancy” is about 0.075, and the highest 2% start at about 0.095. The entries come from a sample that favours the highest values as a whole.
# Target: MaxL homodimer (Homo sapiens, UniProt P61244 1-160)
# Assay: universal protein-binding microarray (PBM); PBS-based mixture, 10 nM His-tagged protein dimer, 2% milk, 200 ng/uL BSA, 50 ng/uL salmon testes DNA, 0.02% TX-100; detection with Alexa 488 anti-His antibody;; high values mean tight binding
# Details: protein: recombinant; tags: C-terminal His-tag (pET21a); chain copies: 2; dsDNA, one strand shown
# Procedure, shortened: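 Binding occupancy is a fluorescence intensity normalised to the intensity of the highest-ranked sequence word. Those intensities came from 8-mers on Agilent 4 x 44 K 'all 10-mer' universal arrays incubated with 10 nM His-tagged protein dimer. Bound protein was detected with 10 ng/μL fluorophore-conjugated anti-His antibody before scanning on a GenePix 4400A.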
# Sequence of MaxL homodimer (P61244 whole entry): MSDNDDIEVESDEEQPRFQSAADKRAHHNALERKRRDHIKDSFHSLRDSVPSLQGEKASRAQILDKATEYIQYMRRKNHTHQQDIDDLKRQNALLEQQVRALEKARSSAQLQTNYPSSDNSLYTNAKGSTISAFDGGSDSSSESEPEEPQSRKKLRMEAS
row,Sequence,binding signal [normalized occupancy]
1,CCGCCCTA,0.0723
2,ACGTGGTG,0.1
3,ACGTGACT,0.0933
4,CACTTCAG,0.0728
5,CTCCATGA,0.0798
6,CCGCTAAG,0.0719
7,TACGTGCA,0.0875
8,ACACATGT,0.127
9,CTCGTTTC,0.0748
10,CGCGTGAC,0.134
11,AAGTGAAG,0.076
12,ATGTGATA,0.0999
13,GAAATTTA,0.0725
14,AACCACCA,0.0807
15,CGCACGAG,0.107
16,CTCGTGTA,0.103
17,ACACGTGG,0.852
18,GCGACAGC,0.0756
19,AATCATGA,0.0851
20,GGGACCAC,0.078
21,GATGCGTA,0.0807
22,GATGCGAC,0.0759

row,Sequence,binding signal [normalized occupancy]
1,CAAATGTG,0.0879
2,CCGTGTAA,0.0797
3,CGGCATCA,0.0791
4,CACAGTCA,0.0797
5,ATCATGTA,0.0811
6,CATATGCG,0.105
7,CCATGTAC,0.086
8,AAGCATAA,0.0767
9,GCTACGAC,0.078
10,AGGTCACG,0.082
11,CCACATGC,0.163
12,AATCACGC,0.0974
13,TCGTAAAA,0.0794
14,CTCATGTC,0.0928
15,CCGCGAGG,0.0805
16,TCTCCAAA,0.0803
17,AGTGGGTG,0.0863
18,CCATGCAA,0.0895
19,ACATCAGT,0.0736
20,GGGGGCAC,0.0775
21,ACCGCTAC,0.0748
22,CGAGGTGA,0.0813

row,Sequence,binding signal [normalized occupancy]
1,ATGTGAAA,0.0872
2,AAACGCCT,0.073
3,CATTAGAA,0.0752
4,GTTAGACA,0.0808
5,GTTTGTGA,0.0718
6,CACCCATA,0.0892
7,ATCACGTC,0.0875
8,GACAAGCC,0.0728
9,ACACATTC,0.0866
10,ATTTTAAC,0.0737
11,CACGTGGC,0.837
12,GTCTTCAA,0.0773
13,GTCATCGA,0.0798
14,ACGTGTAC,0.0984
15,GAAAGCGC,0.0724
16,CATCATGA,0.0846
17,GGCCCACA,0.0789
18,CAAATCTA,0.0804
19,GCACCTTA,0.0768
20,GGAGTGCA,0.0787
21,GACATTAC,0.0843
22,ATCATGGC,0.0863

row,Sequence,binding signal [normalized occupancy]
1,ATGTAGTG,0.0796
2,CGACGCGA,0.0735
3,AGACCCTC,0.0752
4,CACGCTCG,0.0939
5,ACTCGTGC,0.0933
6,TACGCTGA,0.0736
7,GATGAGGC,0.0786
8,AATGTGAG,0.0853
9,AATCATGT,0.0985
10,GCATTCTA,0.0844
11,AACATACG,0.0835
12,AAGTCATT,0.0758
13,CCCCACGG,0.0843
14,GCCTACCC,0.0797
15,AGGCGAGG,0.0752
16,AAGCGTCA,0.0737
17,GTGCCCTA,0.0772
18,ACAGATCT,0.0745
19,CGGCATAC,0.0757
20,CCATATGG,0.123
